{
  "source": "PubChem BioAssay (NCATS)",
  "note": "Inconclusive results are not listed. A number with no mark means an inactive call. Calls of active or inactive are those of the source. Calls follow the shape of the dose curve; as a rule, active = well fitted inhibition curve with a large enough effect; inconclusive = small, poorly fitted or top-dose-only effect; inactive = no such curve, though single readings can be large or run the other way. % is scaled to controls: 0 for no effect and ±100 for the full control effect; potency is read from the fitted curve at half-maximal effect.",
  "data": [
    {"molecular_target": "Rap guanine nucleotide exchange factor 4 (Homo sapiens) (UniProt Q8WZA2)", "sequence (Q8WZA2 whole entry, looked up)": "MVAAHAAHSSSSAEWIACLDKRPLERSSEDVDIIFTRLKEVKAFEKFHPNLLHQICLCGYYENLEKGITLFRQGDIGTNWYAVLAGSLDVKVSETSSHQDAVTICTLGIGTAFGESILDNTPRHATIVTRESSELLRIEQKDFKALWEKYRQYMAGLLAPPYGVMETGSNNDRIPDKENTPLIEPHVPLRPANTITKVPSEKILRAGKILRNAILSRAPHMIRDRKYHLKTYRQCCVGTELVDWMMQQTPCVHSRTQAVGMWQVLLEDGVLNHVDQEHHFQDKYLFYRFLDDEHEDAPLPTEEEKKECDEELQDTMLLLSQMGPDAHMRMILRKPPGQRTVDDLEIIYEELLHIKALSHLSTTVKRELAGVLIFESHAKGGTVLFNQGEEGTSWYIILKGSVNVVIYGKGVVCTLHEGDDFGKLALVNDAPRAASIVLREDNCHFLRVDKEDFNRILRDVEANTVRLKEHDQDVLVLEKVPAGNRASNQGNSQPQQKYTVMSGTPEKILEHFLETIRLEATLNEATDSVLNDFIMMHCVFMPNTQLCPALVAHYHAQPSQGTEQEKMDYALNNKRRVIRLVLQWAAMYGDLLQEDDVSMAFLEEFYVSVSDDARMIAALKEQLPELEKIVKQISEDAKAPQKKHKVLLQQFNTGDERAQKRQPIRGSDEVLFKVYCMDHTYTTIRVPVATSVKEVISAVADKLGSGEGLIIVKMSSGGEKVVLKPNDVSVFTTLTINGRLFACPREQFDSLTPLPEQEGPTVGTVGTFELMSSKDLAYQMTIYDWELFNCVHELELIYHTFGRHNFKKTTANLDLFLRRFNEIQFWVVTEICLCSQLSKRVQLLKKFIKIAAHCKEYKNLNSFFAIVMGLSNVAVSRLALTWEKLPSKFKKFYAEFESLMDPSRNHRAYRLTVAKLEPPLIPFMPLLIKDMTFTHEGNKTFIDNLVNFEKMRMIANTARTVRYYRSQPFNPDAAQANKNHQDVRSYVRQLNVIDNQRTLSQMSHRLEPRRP", "assay": "Confirmatory qHTS for antagonist of cAMP-regulated guanine nucleotide exchange factor 4 (EPAC2) (AID 1645885); also: nearly all actives have a fitted effect of over 25% in size", "settings": "EPAC2 Rap1B-BODIPY-GDP exchange fluorescence, biochemical; series mostly up to 12.7 µM; activity change, negative = inhibition: at the top concentration", "values": [
      {"smiles": "Cc1[nH]c2ccccc2c1C(c1ccccc1)c1ccc(Cl)s1", "note": "(centres undefined)", "activity change, negative = inhibition": "12.6%"},
      {"smiles": "COc1ccc2oc(C)c(C(=O)c3ccccc3)c2c1", "activity change, negative = inhibition": "-1.23%"},
      {"smiles": "COc1ccc(N=Cc2c(O)n(-c3cccc(C)n3)c(=O)c3ccccc23)c(OC)c1", "activity change, negative = inhibition": "-11.4%"},
      {"smiles": "O=C(Cn1c(=O)n(-c2ccccc2)c(=O)c2c3c(sc21)CCC3)c1ccc(Br)cc1", "activity change, negative = inhibition": "-12%"},
      {"smiles": "CCc1cccc(CC)c1N1C(=O)C2=C(SCCCS2)C1=O", "activity change, negative = inhibition": "-16.2% [at 114 µM]"},
      {"smiles": "COc1ccc(Cl)cc1NC(=O)CN(C)C(C)C(=O)NC(=O)NC1CCCCC1", "note": "(centres undefined)", "activity change, negative = inhibition": "28.4% [at 114 µM]"},
      {"smiles": "CCN(CC)c1ccc2cc(-c3nc(-c4ccccc4)no3)c(=O)oc2c1", "Potency": "6.01 µM (active)"},
      {"smiles": "Cc1ccccc1-n1c(O)c(/C=C/C=Nc2ccccc2)c(=O)[nH]c1=O", "activity change, negative = inhibition": "101% [at 114 µM]"},
      {"smiles": "COc1ccccc1CNc1cc(C)nc2nc(-c3ccc(C)cc3)nn12", "activity change, negative = inhibition": "-9.44%"},
      {"smiles": "Cc1cccc(-n2c(N)c(-c3nc4ccccc4n3C)c3nc4ccccc4nc32)c1", "activity change, negative = inhibition": "1.24%"},
      {"smiles": "O=C(N/N=C/c1cc(Cl)cc([N+](=O)[O-])c1O)NC12CC3CC(CC(C3)C1)C2", "activity change, negative = inhibition": "73.7% [at 114 µM]"},
      {"smiles": "O=C(OCCN1C(=O)c2cccc3c(N4CCOCC4)ccc(c23)C1=O)c1ccccc1Cl", "activity change, negative = inhibition": "2.94%"},
      {"smiles": "O=C(N=c1ccn(-c2nc3ccccc3nc2NS(=O)(=O)c2ccccc2)cc1)c1ccccc1Cl", "Potency": "75.7 µM (active)"},
      {"smiles": "CCOC(=O)c1sc2nc3c(SCC(=O)O)cc(C(=O)c4cc(F)ccc4O)cn3c(=O)c2c1C", "activity change, negative = inhibition": "28% [at 114 µM]"},
      {"smiles": "COc1ccc(O)c(C(=O)c2cc(SCC(=O)O)c3nc4sc5c(c4c(=O)n3c2)CCCC5)c1", "activity change, negative = inhibition": "43.7% [at 114 µM]"},
      {"smiles": "COc1ccc(CN(C)C(=O)CC(c2ccccc2)c2ccccc2)cc1", "outcome": "inactive"},
      {"smiles": "COc1ccc(NC(=O)/C(C#N)=C\\c2ccc(OCc3ccc(C(=O)O)cc3)c(OC)c2)cc1", "activity change, negative = inhibition": "-4.05% [at 114 µM]"},
      {"smiles": "CCOc1ccccc1NC(=O)CSc1nccn1-c1cccc(C)c1", "activity change, negative = inhibition": "6.09%"},
      {"smiles": "CN1/C(=C/C=C(C#N)C#N)C(C)(C)c2ccccc21", "activity change, negative = inhibition": "-18.6%"},
      {"smiles": "COc1cc(/C=C(\\C#N)c2nc3ccccc3o2)ccc1O", "activity change, negative = inhibition": "-13.5%"},
      {"smiles": "CCN(CC)C(=O)c1ccc(/C=C/c2c[nH]c3ccccc23)[n+](C)c1", "activity change, negative = inhibition": "6.19%"},
      {"smiles": "Cc1ccc(N2C(=O)c3cccc4c(N)ccc(c34)C2=O)c2cccnc12", "activity change, negative = inhibition": "123% [at 114 µM]"},
      {"smiles": "N#C/C(=C\\c1ccc(N2CCOCC2)o1)c1nc2ccccc2[nH]1", "activity change, negative = inhibition": "57.3% [at 114 µM]"},
      {"smiles": "O=C(O)c1cccc(-c2ccc(/C=c3/sc4nc5ccccc5n4c3=O)o2)c1", "outcome": "inactive"},
      {"smiles": "COc1cc(C2CC(=O)Oc3cc(C)cc(C)c32)cc(OC)c1OC", "note": "(centres undefined)", "Potency": "1.51 µM (active)"},
      {"smiles": "COC(=O)c1c(SC)nc2ccccc2c1OCc1ccc(C)cc1C", "activity change, negative = inhibition": "18.2%"},
      {"smiles": "O=c1oc2cc(O)ccc2cc1-c1nc2c(s1)CCc1ccccc1-2", "activity change, negative = inhibition": "153% [at 114 µM]"},
      {"smiles": "COc1ccccc1C(=O)NNC(=O)CCCN1C(=O)/C(=C/c2cccs2)SC1=S", "activity change, negative = inhibition": "2.21%"},
      {"smiles": "Cc1ccc(-c2csc3ncnc(Nc4ccc(C(=O)O)cc4)c23)cc1", "activity change, negative = inhibition": "4.58%"},
      {"smiles": "CN(Cc1cccs1)c1nc(-c2cccnc2)nc2ccccc12", "activity change, negative = inhibition": "-10.5%"},
      {"smiles": "COc1ccc(N=Cc2sc(O)c3ccccc23)cc1", "activity change, negative = inhibition": "20.9%"},
      {"smiles": "O=C(N/N=C/c1cccnc1)c1cc(-c2ccccc2OCc2ccccc2)n[nH]1", "activity change, negative = inhibition": "-4.56% [at 114 µM]"},
      {"smiles": "CC(C)n1cc(/C=C/c2cc[n+](C)cc2)c2ccccc21", "activity change, negative = inhibition": "70.5% [at 114 µM]"},
      {"smiles": "Cc1ccc2[nH]cc(/C=C/c3cc[n+](C)cc3)c2c1", "activity change, negative = inhibition": "65.8% [at 114 µM]"},
      {"smiles": "Cc1cccc(-c2nc3nc(C)cc(NCc4ccccc4Cl)n3n2)c1", "activity change, negative = inhibition": "-8.93%"},
      {"smiles": "CCOC(=O)N1CCc2c(sc3c2c(=O)n(-c2ccc(F)cc2)c(=O)n3CC(=O)c2ccc(Cl)cc2)C1", "activity change, negative = inhibition": "32.1%"},
      {"smiles": "CCOc1cc(/C=C2\\CCCc3c2nc2ccccc2c3C(=O)O)ccc1OC", "activity change, negative = inhibition": "107% [at 114 µM]"},
      {"smiles": "NC(=O)c1c(NC(=O)c2ccccc2)sc2c1CCN(Cc1ccccc1)C2", "Potency": "84.9 µM (active)"},
      {"smiles": "CN(C)c1ccc(/C=C2\\SC(=S)N(Nc3ncc(C(F)(F)F)cc3Cl)C2=O)cc1", "Potency": "16.9 µM (active)"}
    ]}
  ]
}
